This is a sample that favours compounds with a hit; in the whole collection about 3.9% have one here.
CCHFV vOTU inh: CCHFV vOTU protease inhibitors, primary screen, biochemical, Pep-AMC substrate, fluorescence. Crimean-Congo hemorrhagic fever virus L polyprotein viral ovarian tumor (vOTU) protease …. inhibition, % at 11.5 µM. actives 0.55% (n = 370,000). AID 651958, 2012; in the data active means inhibition above about 30%; further: 0% = vehicle wells with enzyme and 100% = no enzyme wells
Mtb FBA inh: Mtb FBA enzyme inhibitors, primary screen, biochemical, fluorescence, strain H37Rv; Fructose-bisphosphate aldolase (Mycobacterium tuberculosis (strain ATCC 25618 / H37Rv)), …; purified M. tuberculosis FBA, fluorescence read-out; inhibition, % at 1 µM; actives 2.3% (n = 360,000); AID 588726, 2011;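 further: 0% = vehicle and 100% = reference inhibitor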
Target sequence (P9WQA3 whole entry, looked up): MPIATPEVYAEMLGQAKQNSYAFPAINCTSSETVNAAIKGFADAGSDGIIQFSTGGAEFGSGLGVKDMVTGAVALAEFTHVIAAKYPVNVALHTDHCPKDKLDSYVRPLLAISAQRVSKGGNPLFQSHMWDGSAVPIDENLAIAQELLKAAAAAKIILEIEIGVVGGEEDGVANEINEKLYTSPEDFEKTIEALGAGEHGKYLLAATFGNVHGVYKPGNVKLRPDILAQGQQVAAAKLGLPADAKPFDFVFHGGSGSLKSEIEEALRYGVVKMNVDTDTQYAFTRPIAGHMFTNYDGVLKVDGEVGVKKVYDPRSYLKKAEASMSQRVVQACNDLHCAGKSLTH
GDH-TPI counter-1: GDH-TPI coupling enzyme inhibitors, primary screen, artefact control for M. tuberculosis FBA inhibitor project, biochemical, absorbance, full deck | GDH-TPI coupled enzyme counterscreen, NADH absorbance | inhibition, % at 4.8 µM | actives 1.2% (n = 360,000); in the data active means inhibition above about 30%;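 further: 0% = DMSO wells and 100% = wells lacking the enzyme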
BH1578 lux ind: inducers of Vibrio cholerae quorum light production without autoinducers, primary screen, BH1578 luxS cqsA deficient, single point; AID 588436, 2011; activation, % at 18.7 µM; actives 0.16% (n = 350,000); V. cholerae BH1578 lux reporter, luminescence, 6 h; in the data active means activation mostly above about 9.7%, no sharp cut-off
Mtb FBA inh conf: M. tuberculosis aldolase blockers, biochemical, fluorescence, strain H37Rv, confirmation | shares compounds with Mtb FBA inh | purified M. tuberculosis FBA, fluorescence read-out | inhibition, % at 1 µM | actives 78% (n = 5,600);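 further: 0% = vehicle wells and 100% = reference inhibitor wells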
GDH-TPI counter-2: GDH-TPI coupling enzyme inhibitors, artefact control for M. tuberculosis FBA inhibitor project, biochemical, fluorescence, high throughput; shares compounds with Mtb FBA inh; GDH-TPI coupled enzyme counterscreen; inhibition, % at 1 µM; actives 81% (n = 5,600); AID 652141, 2013; in the data active means inhibition above about 10%
* = called active by the depositor. Unless noted, no stated cut-off is given here; in the data, active means inhibition above about 27%; inactive means the rest.

How did O=C(O)c1ccc(/C=N/NC(=O)c2cc(-c3cccs3)nc3ccccc23)cc1 do in these assays?
CCHFV vOTU inh: -24; Mtb FBA inh: 31*; GDH-TPI counter-1: 24; BH1578 lux ind: 0; Mtb FBA inh conf: active; GDH-TPI counter-2: active

Results for O=C(CN1C(=O)/C(=C\c2cccc(Br)c2)Oc2ccccc21)NCCCN1CCOCC1 ?
CCHFV vOTU inh: 3; Mtb FBA inh: 33*; GDH-TPI counter-1: 15; BH1578 lux ind: -1; Mtb FBA inh conf: 162*; GDH-TPI counter-2: 130*

How did COCCNC(=O)c1oc2ccc3c(c2c1C)C(O)CC(C)(C)O3 (stereo not given) do in these assays?
CCHFV vOTU inh: -13; Mtb FBA inh: 38*; GDH-TPI counter-1: 11; BH1578 lux ind: inactive; Mtb FBA inh conf: 52*; GDH-TPI counter-2: 42*

What do the screens show for `CCN(CC)CCNC(=O)C1(c2ccccc2)CCCCC1`?
CCHFV vOTU inh: 2; Mtb FBA inh: 0; GDH-TPI counter-1: 0; BH1578 lux ind: 0

What do the screens show for `COCc1cc(=O)n2[nH]c(-c3ccccc3)cc2n1`?
CCHFV vOTU inh: -2; Mtb FBA inh: 33*; GDH-TPI counter-1: 1; BH1578 lux ind: -1; Mtb FBA inh conf: active; GDH-TPI counter-2: active

Results for CCOc1cc(S(=O)(=O)N(CC)CC)c(OCC)cc1-n1cnnn1 ?
CCHFV vOTU inh: -12; Mtb FBA inh: 28*; GDH-TPI counter-1: 10; BH1578 lux ind: inactive; Mtb FBA inh conf: 193*; GDH-TPI counter-2: 137*

What do the screens show for `CC1(C)ON=C(c2ccc(C(F)(F)F)cc2)NC1=O`?
CCHFV vOTU inh: -1; Mtb FBA inh: 1; GDH-TPI counter-1: 1; BH1578 lux ind: inactive

Results for Cc1ccc(-c2cc(C(F)F)nc(S(C)(=O)=O)n2)cc1 ?
CCHFV vOTU inh: 13; Mtb FBA inh: 34*; GDH-TPI counter-1: 20; BH1578 lux ind: -1; Mtb FBA inh conf: 112*; GDH-TPI counter-2: 86*

What do the screens show for `COC(=O)CSc1nnc([C@H](Cc2ccccc2)NC(=O)OC(C)(C)C)o1`?
CCHFV vOTU inh: 0; Mtb FBA inh: 44*; GDH-TPI counter-1: 0; BH1578 lux ind: inactive; Mtb FBA inh conf: 67*; GDH-TPI counter-2: 64*

How did C=CCOc1cccc(CNn2nnnc2N)c1 do in these assays?
CCHFV vOTU inh: -1; Mtb FBA inh: 0; GDH-TPI counter-1: 12; BH1578 lux ind: 0

Results for Cn1ccc2c(-c3ccc(C(N)=O)cc3)cc3c(c21)C1CCC3O1 (stereo not given) ?
CCHFV vOTU inh: 11; Mtb FBA inh: 7

How did CCCC(=O)N1CCC1(C)C(=O)Nc1ccc2nccnc2c1 (stereo not given) do in these assays?
CCHFV vOTU inh: -31; Mtb FBA inh: 43*; GDH-TPI counter-1: 24; BH1578 lux ind: inactive; Mtb FBA inh conf: 45*; GDH-TPI counter-2: 24*

What do the screens show for `CCc1c(C)c(C#N)c2nc3ccccc3n2c1NCCOC`?
CCHFV vOTU inh: -12; Mtb FBA inh: 11; GDH-TPI counter-1: 13; BH1578 lux ind: inactive

How did C[C@]12c3[nH]c4cc(-c5ccco5)ccc4c3CCN1C(=O)[C@@H](CC(=O)NCc1ccco1)C[C@@H]2C(=O)N1CCCCC1 do in these assays?
CCHFV vOTU inh: -16; Mtb FBA inh: 32*; GDH-TPI counter-1: -1; BH1578 lux ind: 0; Mtb FBA inh conf: 117*; GDH-TPI counter-2: 70*

How did CC(=O)Nc1ccc(NC(=O)C2(C)Cc3c(-c4ccc5c(c4)OCO5)ccnc3O2)cc1 (stereo not given) do in these assays?
CCHFV vOTU inh: 6; Mtb FBA inh: 52*; GDH-TPI counter-1: 0; BH1578 lux ind: 0; Mtb FBA inh conf: 6; GDH-TPI counter-2: -6

What do the screens show for `C/C=C(/C)C(=O)O[C@@H]1c2c(ccc3ccc(=O)oc23)O[C@@H]1C(C)(C)OC(=O)/C(C)=C\C`?
CCHFV vOTU inh: 5; Mtb FBA inh: 11; GDH-TPI counter-1: 7; BH1578 lux ind: -5

How did O=c1[nH]c(COc2ccc(Br)cc2Cl)nc2ccccc12 do in these assays?
CCHFV vOTU inh: 14; Mtb FBA inh: -1; GDH-TPI counter-1: -10; BH1578 lux ind: -2
